# CHRM1 antagonist = human M1 muscarinic receptor antagonists, primary screen, CHO-K1 cells, Fluo-8 calcium fluorescence, 1536-well. AID 588852, 2011. CHO-K1 hM1, ACh EC80 antagonist. Muscarinic acetylcholine receptor M1 (Homo sapiens), P11229. inhibition, % at 3 µM. hit rate 1.3% among 360,000;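 active means percent inhibition above its own plate's cutoff, namely the mean of that plate's compound wells plus 3 SD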;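 further: peak over basal fluorescence ratio during 140 s after agonist addition; 0% = ACh EC80 plus DMSO and 100% = DMSO alone without agonist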
# Target sequence (P11229 whole entry, looked up): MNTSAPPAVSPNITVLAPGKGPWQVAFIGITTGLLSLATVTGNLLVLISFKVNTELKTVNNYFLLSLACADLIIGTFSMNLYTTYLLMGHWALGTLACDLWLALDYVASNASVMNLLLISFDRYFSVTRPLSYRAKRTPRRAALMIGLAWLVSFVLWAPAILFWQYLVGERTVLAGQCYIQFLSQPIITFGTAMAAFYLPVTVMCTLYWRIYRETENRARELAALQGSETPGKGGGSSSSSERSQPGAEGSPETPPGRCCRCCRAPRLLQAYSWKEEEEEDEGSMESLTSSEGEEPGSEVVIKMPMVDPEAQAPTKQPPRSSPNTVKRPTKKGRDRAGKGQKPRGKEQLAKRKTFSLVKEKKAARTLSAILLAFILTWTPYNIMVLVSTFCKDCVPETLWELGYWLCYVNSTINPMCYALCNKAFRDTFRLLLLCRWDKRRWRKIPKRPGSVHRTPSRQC
# CHO-K1 Ca PAM = nonselective calcium activators in parental CHO-K1 cells, primary screen, counter-screen for M1 PAM project, cell-based, Fluo-8 calcium fluorescence, full deck, 1536-well | activation, % at 3 µM | hit rate 0.02% among 360,000 | ATP EC20; 0% at ATP EC20, 100% at ATP max;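 active means activation above the run cutoff, the mean activation of all test compounds plus 3 SD, cut at about 40% in these data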;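 further: peak over basal fluorescence ratio in a 140 s read after ATP addition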
# CHO-K1 Ca ag = counter-screen for M1 agonists: effect in parental CHO-K1 cells; AID 602248, 2012; Fluo-8 calcium fluorescence; scaled to maximal ATP response, vehicle zero; activation, % at 3 µM; hit rate 0.48% among 360,000; in the data active means activation above about 15%;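 further: untransfected CHO-K1 host cells lacking M1 receptor as counterscreen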
# M1 PAM = human M1 muscarinic receptor positive allosteric modulators, primary screen, CHO-K1 cells, Fluo-8 calcium fluorescence, 1536-well; Muscarinic acetylcholine receptor M1 (Homo sapiens), P11229; CHO-K1 hM1, ACh EC20; 0% = ACh EC20, 100% = maximal ACh; activation, % at 3 µM; hit rate 0.088% among 360,000; AID 588819, 2011; in the data active means activation above about 19%, passing the limit was not always enough
# CHO-K1 Ca antag = nonselective inhibitor or artifact in parental CHO-K1 cells. hit rate 0.6% among 360,000. AID 602250. ATP-induced calcium, Fluo-8 fluorescence. inhibition, % at 3 µM;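 active means inhibition above a per-plate cutoff, the plate's mean sample inhibition plus 3 SD, cut at about 24% in these data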;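 further: 0% = DMSO plus EC80 ATP and 100% = DMSO alone without ATP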
# M1 ag = human M1 muscarinic receptor agonists, primary screen, Fluo-8 calcium fluorescence, CHO-K1 cells, HTS; CHO-K1 hM1, agonist mode; 0% DMSO, 100% acetylcholine EC100; activation, % at 3 µM; hit rate 0.33% among 360,000;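 active means activation above the run's mean compound activation plus 3 SD, cut at about 16% in these data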;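 further: peak over basal fluorescence ratio within a 140 s kinetic read after compound addition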
# The depositor's hits bear a star. The list is not random: actives were taken first. Their share in the collection is about 2.3%.
SMILES,CHRM1 antagonist,CHO-K1 Ca PAM,CHO-K1 Ca ag,M1 PAM,CHO-K1 Ca antag,M1 ag
C=CCc1ccccc1OCC(O)CN1CCN(C(=O)OCC)CC1 (centres undefined),28,22,3,-21,-10,43*
COc1ccc(S(=O)(=O)NCC2CC3C=CC2C3)cc1OC (centres undefined),-11,18,2,2,-3,1
CCC(Sc1nncn1C)C(=O)Nc1nnc(-c2ccccc2Cl)s1 (centres undefined),-12,14,0,4,-6,-8
CCOC(=O)N1CCC(NC(=O)c2cccs2)CC1,-14,18,1,1,-11,-3
Cc1cccc(C(=O)OC(C)C(=O)Nc2ccc(S(=O)(=O)N3CCCC3)cc2)c1O (centres undefined),29*,-15,3,-16,18,-5
Cc1csc2ncnc(NNC(=O)c3ccc(Cl)cc3)c12,43*,-12,19*,-21,8,4
COC(=O)c1ccccc1C(=O)N(c1ccccc1)c1ccccc1,-1,13,0,3,-2,-4
COc1ccc(CN2C(=O)C(CC(=O)NCCCCc3ccccc3)CC(C(=O)N(C)C)=C2C)cc1 (centres undefined),-9,17,-1,-17,-8,53*
CCN(CC)S(=O)(=O)c1ccc(Oc2ccccc2)c(N)c1,-2,9,5,8,-9,-1
O=C1[C@@H]2Cc3c([nH]c4ccccc34)CN2C(=O)CN1CCCCCO,-8,1,0,8,11,-5
CCOC(=O)C1CCCN(CC(=O)c2ccc(F)cc2)C1 (centres undefined),57*,-1,6,-20,1,65*
C=CCn1c(C2CCCCC2)n[nH]c1=S,-8,-12,1,8,-6,-4
CCCNC(=O)c1cc(C2CCCCN2C(=O)OCCF)on1 (centres undefined),-12,18,1,10,-10,-8
COc1cc(/C=C2\SC(=S)N(NC(=O)c3cccnc3)C2=O)ccc1O,27*,-6,4,-7,20,2
Cc1ccc(SCCN2CCN(CCc3ccccc3)CCC2=O)cc1,11,2,0,-5,-2,-13
CC1(c2ccc(Cl)cc2)NC(=O)N(CC(=O)N2CCc3ccccc32)C1=O (centres undefined),9,8,19*,2,-6,39*
Cc1ccccc1Cn1nc(C)c(NC(=O)c2cc(CC(C)C)on2)c1C,1,8,5,-4,-6,-5
COCCn1c(SCC(=O)NC2CCCC2)nnc1-c1ccco1,-12,8,1,6,-14,-4
Cc1ccc2c(c1)C1CN(C)CCC1N2C(=O)c1ccc(Cl)c(S(=O)(=O)N2CCOCC2)c1 (centres undefined),79*,17,2,-22,-12,-5
OCC1(Cc2cccc(C(F)(F)F)c2)CCN(Cc2cc(F)cc(F)c2)CC1,-1,6,2,0,-9,-6
COc1ccc(NC(=O)c2cc(-c3ccccn3)nc3ccccc23)cc1S(=O)(=O)N(C)C,34*,-8,6,-10,5,-3
CCCCn1c(Cc2ccccc2)n[nH]c1=S,86*,-6,0,-20,4,-5
Cc1ccc(NNC(=O)C(O)(c2cccc(C(F)(F)F)c2)c2cccc(C(F)(F)F)c2)cc1,6,-3,0,-8,2,-6
Cc1ccccc1Nc1nnc(SCc2cc([N+](=O)[O-])cc3c2OCOC3)s1,41*,7,3,-22,3,-8
CC(Oc1cc(F)ccc1[N+](=O)[O-])C(=O)Nc1ccc(S(=O)(=O)N2CCCC2)cc1 (centres undefined),73*,2,5,-26,-2,-5
SMILES,CHRM1 antagonist,CHO-K1 Ca PAM,CHO-K1 Ca ag,M1 PAM,CHO-K1 Ca antag,M1 ag
CCN(CC)CCN(C)Cc1nc(C(c2ccccc2)c2ccccc2)no1,75*,6,0,-30,-5,-8
CCC1C(C#N)=C(SCC(N)=O)NC2=C1C(=O)CC(C)(C)C2 (centres undefined),-7,10,1,6,-7,-3
COc1cc2c(cc1OC)CN(C(=O)CN1CCN(S(=O)(=O)c3ccc(C)c(C)c3)CC1)CC2,-6,-18,1,3,1,-3
CC1CN(CC(O)COC(c2ccc(Cl)cc2)c2ccc(Cl)cc2)CC(C)O1 (centres undefined),-2,3,0,-6,11,-9
CC(C)(C)OC(=O)NCc1ccc(NC(=O)c2nc[nH]c2C(=O)NCCNC(=O)c2[nH]cnc2C(=O)Nc2ccc(CNC(=O)OC(C)(C)C)cc2)cc1,10,11,2,-5,-7,-3
O=C(COc1ccc(Br)cc1)N(Cc1nnc(-c2ccccc2Cl)o1)C1CC1,37*,7,5,-23,-6,-5
O=C(O)c1cccc2c1-c1ccccc1/C2=N\Nc1ccccc1,-11,8,0,9,-17,-3
O=C(COC(=O)c1ccc(F)c(S(=O)(=O)N2CCOCC2)c1)NCCc1ccc(F)cc1,8,-9,1,6,-2,-1
O=C(CN(C1CCCCC1)S(=O)(=O)c1ccccc1)N1CCCC1,-6,4,0,8,-18,-2
COc1cccc(C(=O)NCC(=O)N2CCN(c3ccc(C(F)(F)F)cn3)CC2)c1,37*,-31,4,-13,27*,-2
O=C(C[N+]1(CC#Cc2ccccc2)CCOCC1)c1ccccc1,-4,23,1,-4,-17,-16
Cc1ccc(F)cc1CNC(=O)c1cc(COc2ccc3ncccc3c2)on1,39*,-1,14,-26,17,1
COCCNC(=O)CCc1nnc(C2(c3ccc(Cl)cc3)CCC2)o1,1,4,16*,8,11,-7
Cc1ccc(-n2c(SCC(N)=O)nnc2-c2ccc(S(=O)(=O)N3CCCCC3)cc2)c(C)c1,91*,0,2,-26,16,-6
C[C@@H]1CN([C@@H](C)CO)C(=O)CCCn2cc(nn2)CO[C@H]1CN(C)S(=O)(=O)c1ccc(-c2ccccc2)cc1,-5,21,0,2,-10,-5
O=C(COc1coc(CN2CCc3ccccc3C2)cc1=O)Nc1cccc([N+](=O)[O-])c1,0,-8,5,7,-8,-3
CC(=O)Nc1ccc(S(=O)(=O)N2CCc3cc4c(cc3C2C)OCCCO4)cc1 (centres undefined),4,8,2,-1,-4,-4
CN(C)S(=O)(=O)N1CCN(c2cccc(Cl)c2)CC1,-1,2,0,3,-7,-4
CCOC(=O)C1CCN(C(=O)c2ccccc2NS(=O)(=O)c2ccc(F)cc2)CC1,-6,7,1,11,6,-9

# Screening data: PubChem BioAssay, The Scripps Research Institute Molecular Screening Center
